Reference: PubChem BioAssay AID1159580 (chemical genetic matrix, 2015)
In all, about 5,500 compounds went through this assay and about 2,000 (36%) were called active. Another 18% or so got no clear call; they are omitted. No stated cut-off is given here; in the data, active means normalized growth mostly below about 0.91 (no sharp cut-off); inconclusive means no clear call, values can overlap the other calls; inactive means mostly above about 0.92. This is one part of the list.

Test: chemical genetic growth profiling, strain panel (AID 1159580);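 further: tested at 20 µM; growth read once vehicle control cultures reached saturation at 30 °C; 1 = growth at the plate median or of vehicle wells; lower values mean less growth of the strain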
Conditions: S. cerevisiae deletion strains, growth OD

Measured: normalized growth

CC(C)(C=O)Cc1cc(C(C)(C)C)c(O)c(C(C)(C)C)c1
inactive: locus YAL013W, strain DEP1, hits give low values 1.02 | locus YAL040C, strain CLN3, hits give low values 0.968 | locus YER002W, strain NOP16, hits give low values 0.98 | locus YGR078C, strain PAC10, hits give low values 1 | locus YMR307W, strain GAS1, hits give low values 1.02 | locus YNL128W, strain TEP1, hits give low values 1.02 | locus YNL175C, strain NOP13, hits give low values 1.02 | locus YNL197C, strain WHI3, hits give low values 0.989 | locus YNL224C, strain SQS1, hits give low values 1 | locus YNL322C, strain KRE1, hits give low values 0.994 | locus YOR083W, strain WHI5 (second series), hits give low values 1.01 | locus YPL055C, strain LGE1, hits give low values 1.01
